Laboratory results taken from PubChem BioAssay AID1001 (Sanford-Burnham Center for Chemical Genomics, 2008).
The whole screen tested about 200,000 compounds, of which about 50 (0.03%) were called active. The sample holds actives, similar compounds and a random draw of the others, so the mix is not that of the screen. The rule behind the calls is not given here. Entries with a potency or affinity are not part of this list.

target: Alkaline phosphatase, tissue-nonspecific isozyme (Homo sapiens) (UniProt P05186); test: human TNAP enzyme activators, primary screen, biochemical, luminescent, no phosphate acceptor, uHTS (AID 1001); conditions: purified TNAP, luminescent activation assay, at 20 µM, hits give high values
Sequence (P05186 whole entry, looked up): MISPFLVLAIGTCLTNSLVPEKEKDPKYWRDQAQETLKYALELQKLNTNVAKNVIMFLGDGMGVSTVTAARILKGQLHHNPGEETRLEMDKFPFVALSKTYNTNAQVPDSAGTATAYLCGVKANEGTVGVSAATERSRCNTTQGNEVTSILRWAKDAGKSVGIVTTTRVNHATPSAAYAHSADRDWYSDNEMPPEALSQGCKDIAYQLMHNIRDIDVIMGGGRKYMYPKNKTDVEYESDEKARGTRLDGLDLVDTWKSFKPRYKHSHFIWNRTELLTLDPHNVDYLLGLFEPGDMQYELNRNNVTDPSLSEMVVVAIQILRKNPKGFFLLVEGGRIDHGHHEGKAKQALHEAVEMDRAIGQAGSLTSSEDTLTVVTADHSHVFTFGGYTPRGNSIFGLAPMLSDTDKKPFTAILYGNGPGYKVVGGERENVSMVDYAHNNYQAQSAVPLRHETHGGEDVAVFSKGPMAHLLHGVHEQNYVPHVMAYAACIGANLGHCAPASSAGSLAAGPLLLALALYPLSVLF

Activation fold, active:
CCN1/C(=C/C=C/C=C/c2sc3ccccc3[n+]2CC)Sc2ccccc21 53.2

Activation fold, inactive:
Cc1cc([N+](=O)[O-])nn1CC(=O)Nc1cc(F)ccc1F 1
CCNC(=S)NC1CC2CCC(C1)N2Cc1ccccc1 (centres undefined) 1
Cn1c(=O)c2c(nc(NCc3ccco3)n2C)n(C)c1=O 1.1
CC(C)CC(CC(C)C)=NNC(=O)c1ccc2c(c1)OCO2 1.1
COc1ccc(CN2CCNC(=O)C2CC(=O)NCc2ccc(C)s2)c(OC)c1 (centres undefined) 1.1
CC(C)OC(=O)C1C2C=CC3(CN(C(C)c4ccc(Br)cc4)C(=O)C13)O2 (centres undefined) 1.1
Oc1c(C(c2ccc(Cl)cc2)N2CCCC2)cc(Cl)c2cccnc12 (centres undefined) 1.2
CC(C)CCN1CC(O)=C(c2nc3ccccc3[nH]2)C1=N 2
Cc1cc(Cl)ccc1OCC(=O)NCCOC(=O)Nc1sc(=S)n(C)c1C 1.2
CCC(=O)Nc1ccc(/C(C)=N\NC(=O)c2ccc(C)s2)cc1 1
O=c1cc(N2CCc3ccccc3C2)[nH]c(=O)n1Cc1ccc(F)cc1 1
Cc1c(-n2cccc2C=O)cccc1[N+](=O)[O-] 1.6
Cc1ccc(NC(=O)NC2(C(=O)NCc3ccccc3)CCCCC2)cc1 1.1
COc1cccc(C(=O)NNC(=O)c2ccccc2-n2cccc2)c1 1.3
Cc1nc(Nc2nc(CSc3nc4ccccc4[nH]3)cc(=O)[nH]2)nc2ccccc12 2.5
CC[n+]1c(/C=C/C=C/N(C(C)=O)c2ccccc2)sc2ccccc21 0.7
COc1ccc2nc(Nc3nc(CSc4nc5ccccc5[nH]4)cc(=O)[nH]3)nc(C)c2c1 2.4
O=C(CSc1nnc(C2COc3ccccc3O2)o1)Nc1nccs1 (centres undefined) 1.2
CCOc1ccccc1NC(=O)NC1CC2CCCC(C1)N2Cc1nnnn1CCc1ccccc1 (centres undefined) 1.4
O=C(CSc1nnc(-c2ccncc2)n1Cc1ccccc1)NCCc1ccccc1 1.2
Cc1coc(C)c1C(=O)CC1(O)C(=O)N(CCc2ccccc2)c2ccccc21 (centres undefined) 1.1
CCNC(=S)NNC(=O)c1cc(C)nc2ccccc12 1.7
O=C1N(CCCCN2C(=O)C3(OCCO3)c3ccccc32)c2ccccc2C12OCCO2 1.2
O=C(NCCCn1ccnc1)/C(=C\c1cccnc1)NC(=O)c1ccccc1F 1
C/C(=N\Nc1ccc(C(=O)O)cc1)c1nc2ccccc2n1C 0.9
CCOc1cc(-n2cnnn2)c(OCC)cc1NC(=O)c1cnccn1 1.1
C=CCNC(=O)c1cc(-c2ccc(Br)cc2)on1 1.2
Cc1nn(C)cc1/C=C/C(=O)c1ccccc1 1.1
Cc1ccc(Nc2nc(N)nc(CN3CCN(C(=O)c4ccco4)CC3)n2)cc1Cl 1
C=CCNC(=S)NNC(=O)C(CCCC)CC(C)O (centres undefined) 1.7
OCCCN1c2ccccc2Nc2nnc(-c3ccccc3)cc21 1.5
CCN1/C(=C/C(C)=C/c2sc3ccccc3[n+]2CC)Sc2ccccc21 0.4
COc1ccc(-n2cc(CNCCc3cscn3)c(-c3ccccc3Cl)n2)cc1 1.1
CN(CCO)C(=O)CCC(=O)Nc1ccc(S(N)(=O)=O)cc1 1.1
O=C(CCC(=O)Nc1ccc(Cl)cc1Cl)NNC(=O)Nc1ccccc1 1.3
C=CCN1C(=O)C2(NC(=O)c3ccccc3N2)c2ccccc21 (centres undefined) 1.1
CCCC(Oc1ccc(Br)cc1)c1nc2c3cc(OC)c(OC)cc3nc(=S)n2[nH]1 (centres undefined) 1.2
COc1ccc(C(C)=O)c(Oc2nc(CN3CCOCC3)nc3scc(-c4cccs4)c23)c1 1
COc1ccc(NC(=S)N2CCCC2c2ccc(OC)c(OC)c2)cc1 (centres undefined) 0.9
COc1ccc(C(CNC(=O)CN2C(=O)NC3(CC(C)CC(C)(C)C3)C2=O)N2CCOCC2)cc1 (centres undefined) 1.2
O=C(NNC(=O)C(c1ccccc1)c1ccccc1)c1ccccn1 1.5
Cn1c(NCCCO)nc2c(c1=O)C1(CCCCC1)Cc1ccccc1-2 1
COc1nc(-c2cnccn2)sc1C 1.1
CCn1c(CNc2ccc(C(=O)O)cc2)nc2ccccc21 1.1
Cc1ccc(-c2csc(NC(=O)CSC3=NCCS3)n2)cc1 1.1
Cc1cc2cc3c(cc2nc1SCC(=O)O)CCC3 1
O=C(CCN1C(=O)/C(=C\c2ccccc2)SC1=S)NNC(=O)c1cccnc1 1.6
COc1ccc(C2C(C(=O)OC3CCCCC3)=C(C)Nc3nnnn32)c(OC)c1OC (centres undefined) 1
C=CCN(CC=C)C(=O)C1CCC(C(=O)N(CC=C)CC=C)CC1 (centres undefined) 1
CC(=O)Nc1ccc(S(=O)(=O)NCc2ccccn2)cc1 1.1
Cc1cc(N2CCCCC2)nc(N)n1 1.1
COc1ccc(C(=O)N/C(=C\c2ccccc2)C(=O)NC(CC(C)C)C(=O)O)cc1 (centres undefined) 1.1
CNC(=O)N(O)C1N(C)C(=O)N(Cc2ccccc2)C1(C)C (centres undefined) 1.1
